Screening data deposited in PubChem by Pan Lab, Icahn School of Medicine at Mount Sinai.
RBX1-CUL1 inh: inhibitors of human ROC1-CUL1 ubiquitin ligase activity; P62877+Q13616; 140,000 tested, 0.6% active; in vitro K48 di-Ub FRET, acceptor:donor ratio, 45 min; inhibition, % at 10 µM; in the data active means inhibition above about 25%
Starred values were filed as active, the others as inactive. Many of the other results were omitted from the sample, so hits are more common in it than they were.

SMILES | RBX1-CUL1 inh
Cc1cccc(C)c1OCC#CCN1CCOCC1 | -1.2
N#CC1C(=N)Oc2c(c(=O)oc3ccccc23)C1c1ccccc1OCc1ccc(Cl)cc1 (stereo not given) | -5.0
O=C1NC(=S)N(c2ccccc2)C(=O)/C1=C\c1ccc(OCc2ccccc2)c(C(=O)O)c1 | 9.6
CC(Cc1ccc(OCCCN(C)C)cc1)N(C)C (stereo not given) | -12.5
Cc1ccccc1N1CCN(CC#N)CC1 | -1.2
Cc1cc(/C=C2\C(=O)NC(=O)N(Cc3ccccc3)C2=O)c(C)n1-c1ccc(Cl)c(C(=O)O)c1 | 35.8*
O=C1NC(=O)N(Cc2ccc(F)cc2)C(=O)/C1=C\c1ccoc1 | 75.8*
CC1CN=C(Nc2cccc(F)c2)S1 (stereo not given) | 1.7
O=C1NC(=S)NC(=O)C1=Cc1ccccc1OCc1ccc(C(=O)O)cc1 | -9.6
N#CCCN1CCN(c2ccc(F)cc2)CC1 | -3.0
CSc1ncc(CNCCc2ccc(O)cc2)c(N)n1 | 3.3
COC(=O)C1=C(C(=O)OC)C2(c3ccccc3)C=CC1(c1ccccc1)O2 | 22.9
N#CC(C#N)=Cc1ccc([N+](=O)[O-])s1 | 27.0*
O=C1NC(=S)NC(=O)C1=Cc1c(Cl)cccc1Cl | 3.4
COc1cccc(OCC#CCN2CCN(C)CC2)c1 | -4.8
CN1CCN(Cc2nnc3n2-c2ccc(Cl)cc2C(c2ccccc2Cl)=NC3)CC1 | 9.4
Cc1c(Cl)cccc1N1C(=O)/C(=C/c2cc(C)n(-c3ccc(C(=O)O)cc3)c2C)C(=O)NC1=S | 34.6*
Cc1cccc(CC(=O)N2CCN(Cc3ccco3)CC2)c1 | 2.8
Cc1ccsc1CC1(CCc2ccncc2)C(=O)N(C)C(=O)N(C)C1=O | 4.7
CN1CCC(c2ccccc2)CC1 | 3.7
CN(C)C(=O)Oc1ccc(-c2cn3cc(N)ccc3n2)cc1 | 9.0
O=C1NC(=O)N(c2ccccc2)C(=O)/C1=C\c1ccccc1 | -10.0
COc1ccc(CNCCc2ccc(Cl)cc2Cl)c(OC)c1OC | 6.7
CCN(CC)CCOc1ccc(CC(C)N(C)C)cc1 (stereo not given) | 1.1
O=S1(=O)CC(N2CCOCC2)C2CCCCC21 (stereo not given) | 0.0
SMILES | RBX1-CUL1 inh
CC(C)(C)CNC1COc2ccccc2C1 (stereo not given) | -0.6
CCOc1ccc(C2=C(C=C3C(=O)NC(=O)NC3=O)C(c3ccccc3C)c3ccccc3O2)cc1 (stereo not given) | 6.1
COc1n[n+]([O-])c([N+](=O)[O-])cc1[N+](=O)[O-] | -3.3
COc1ccc(N2C(=O)/C(=C/c3cccn3-c3cccc(C(=O)O)c3)C(=O)NC2=S)c(OC)c1 | 62.6*
CN(C)C(=O)Oc1cccc(OCC#N)c1 | -1.8
NC(=NC(=S)Nc1ccccc1)N[N+](=O)[O-] | 1.0
C=CCN1C(=O)/C(=C/c2cc(C)n(-c3cccnc3)c2C)C(=O)NC1=S | 3.8
CCCC1=C(C(=O)OCC)C2(C(=O)Nc3ccc(C)cc32)C(C#N)C(=N)O1 (stereo not given) | -14.2
CCOC(=O)C1C(=N)Oc2c(c(=O)oc3ccccc23)C1c1cccc(Cl)c1 (stereo not given) | -5.5
Cc1cccc(C)c1-n1nnnc1C1(N2CCN(CC(=O)N3CCCC3)CC2)CCCCC1 | 3.5
CC(C)N1CCN(Cc2ccccc2)C(CCO)C1 (stereo not given) | -0.2
O=C1C(=O)c2c3ccccc3cc3cccc1c23 | -1.2
COc1ccc(C=C2C(=O)NC(=S)NC2=O)c(OC)c1 | -2.4
CC(C)(C)N1C(=O)NC(=O)/C(=C/c2c(Cl)cccc2Cl)C1=O | 25.6*
N#CC(C#N)=Cc1csc2ccccc12 | -14.5
Cc1cc(/C=C2\C(=O)NC(=S)N(c3cccc(Cl)c3Cl)C2=O)c(C)n1-c1cc(C(=O)O)cc(C(=O)O)c1 | 96.2*
CN(C)C(=O)Oc1c(Br)cc(Br)c(OC(=O)N(C)C)c1Br | 8.7
C=CCN1C(=O)/C(=C/c2ccc(Br)s2)C(=O)NC1=S | 1.2
O=C1NC(=S)N(c2cccc(F)c2)C(=O)/C1=C/c1ccc(Br)o1 | 93.8*
O=C(NC(=O)N1CCC2(CC1)OCCO2)c1ccccc1 | 3.7
O=C1NC(=S)NC(=O)C12C(c1ccccc1)NC(=S)NC2c1ccccc1 (stereo not given) | 35.0*
CCCCOC(=O)c1cc(-c2ccc(C=C3C(=O)NC(=O)NC3=O)o2)ccc1Cl | 98.0*
COc1cc(CC2C(=O)N(C)C(=O)N(C)C2=O)cc(Br)c1O | -9.3
O=C(NC1(C(F)(F)F)Oc2ccccc2O1)N1CC2CC(C1)c1cccc(=O)n1C2 (stereo not given) | 2.2
CC(=O)OC1=CC2=CCC3C(CC[C@@]4(C)C3CC[C@@H]4OC(C)=O)[C@H]2CC1 (stereo not given in full) | 1.3
